Some test systems named below: RPMI-8226 leukemia; OVCAR-8 ovarian; OVCAR-5 ovarian; OVCAR-4 ovarian; SK-OV-3 ovarian; IGROV1 ovarian; NCI/ADR-RES ovarian; T-47D breast; BT-549 breast; MDA-MB-435 melanoma; SW-620 colon; MCF7 breast; HCT-116 colon; KM12 colon; OVCAR-3 ovarian; HS 578T breast; HCC-2998 colon.
Common to all, as to test: NCI-60 one-dose screen, 48 h (100 = growth as untreated, 0 = no growth, -100 = all killed)
What all share (details): 10 µM unless noted

This is part of a sample that, as a whole, favours compounds with a hit. Of some 83,000 tested, about 20% had one in any assay.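 How to read the values: 0–100, growth inhibition (40 = 60% inhibited); 0, no net growth; -100 to 0, cell death (-40 = 40% of starting cells died; -100 = all dead).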 A number with no mark means an inactive call. Activity calls are given as the source filed them. Rule for the calls: active = growth percent below 10; inactive = the rest.

Take `C=C1CCC2C3(C)COC(c4ccccc4)OC3CCC2(C)C1/C=C/C1=CCOC1=O` (stereo not given): the growth is -36.8% (active) in the assay on RPMI-8226 leukemia; 32.9% in the assay on OVCAR-8 ovarian; 78.7% in the assay with OVCAR-5 ovarian; 50% with OVCAR-4 ovarian; 72.4% in the assay on SK-OV-3 ovarian; 30.6% with IGROV1 ovarian. Further, the growth in the assay with NCI/ADR-RES ovarian is 26.2%; with T-47D breast, 72.2%; with BT-549 breast, -18.3% (active); with MDA-MB-435 melanoma it was 31.4%; in the assay with SW-620 colon it was 25.6%; with MCF7 breast, 31.8%. Further, the growth in the assay with HCT-116 colon was 8% (active); with KM12 colon, 28.7%.
As to `NC(=O)CCCN1C/C(=C\c2ccccc2)C(=O)c2ccccc21`, the growth with RPMI-8226 leukemia was 101%; in the assay on OVCAR-8 ovarian, 98.4%; in the assay with OVCAR-5 ovarian it was 101%; in the assay with OVCAR-4 ovarian it was 98.9%; in the assay with SK-OV-3 ovarian, 89.5%; in the assay with IGROV1 ovarian it was 102%. Besides, the growth in the assay on OVCAR-3 ovarian is 109%; in the assay on HS 578T breast it was 99.6%; in the assay on NCI/ADR-RES ovarian, 109%; with T-47D breast it was 83.2%; in the assay with BT-549 breast, 93.7%; in the assay on MDA-MB-435 melanoma, 101%. The growth in the assay on SW-620 colon was 97.6%; in the assay with MCF7 breast, 96.7%; in the assay with HCC-2998 colon, 93.8%; with KM12 colon, 101%.
`Nc1cc2c(cc1C(=O)c1cccc(F)c1)OCCO2`: the growth in the assay on OVCAR-8 ovarian is 91.1%; in the assay with OVCAR-5 ovarian it was 98.2%; in the assay on OVCAR-4 ovarian, 105%; in the assay with SK-OV-3 ovarian it was 93.3%; with IGROV1 ovarian it was 89.7%; in the assay with OVCAR-3 ovarian it was 116%. Moreover, the growth in the assay on HS 578T breast is 111%; in the assay on T-47D breast, 93.6%; in the assay with BT-549 breast, 84.5%; with MDA-MB-435 melanoma, 92.1%; in the assay with SW-620 colon, 105%; with MCF7 breast, 99.2%. Besides, the growth was 100% in the assay with HCT-116 colon, 95.4% in the assay on HCC-2998 colon and 100% with KM12 colon.
Turning to `COc1cc(-c2nn(-c3cccc(NC(=O)c4ccc(Cl)c(C(F)(F)F)c4)c3)cc2-c2ccncc2)ccc1Cl`, the growth in the assay on RPMI-8226 leukemia is 25.4%; in the assay on OVCAR-8 ovarian, 38.9%; in the assay on OVCAR-5 ovarian it was 91.3%; with SK-OV-3 ovarian, 64.3%; with IGROV1 ovarian it was 48.9%; with OVCAR-3 ovarian, 19.5%. The growth is 34.7% with HS 578T breast; 13.4% in the assay on NCI/ADR-RES ovarian; 26.2% in the assay on T-47D breast; 49.7% with BT-549 breast; -26.8% (active) with MDA-MB-435 melanoma; 36.1% in the assay with SW-620 colon. The figures for the growth in the assay with MCF7 breast, in the assay on HCT-116 colon and in the assay with KM12 colon were 37.6%, 24% and 28.8%, respectively.
For the molecule `COc1ccc2c(c1)cn1c3ccc(OC)cc3[nH]c(=O)c21`, the growth is -37.8% (active) with RPMI-8226 leukemia; -47.4% (active) in the assay on OVCAR-8 ovarian; 21.3% with OVCAR-5 ovarian; 40.4% in the assay on OVCAR-4 ovarian; 22.5% in the assay on SK-OV-3 ovarian; -54% (active) in the assay on IGROV1 ovarian. Moreover, the growth in the assay on NCI/ADR-RES ovarian is -2.47% (active); in the assay on T-47D breast it was -32.2% (active); with BT-549 breast, -0.958% (active); with MDA-MB-435 melanoma, -80% (active); in the assay with SW-620 colon, -38.9% (active); in the assay on MCF7 breast, -47.5% (active). Besides, the growth in the assay with HCC-2998 colon is -68.5% (active); in the assay with KM12 colon, -61.7% (active).
Consider `Nc1cc2c([nH]c[n+]2CC#CCCl)c(SCC#CCCl)n1`, for which the growth was -2.17% (active) in the assay with RPMI-8226 leukemia; 0.0129% (active) in the assay on OVCAR-8 ovarian; -76.9% (active) in the assay on OVCAR-5 ovarian; -21.7% (active) with SK-OV-3 ovarian; -57% (active) in the assay on IGROV1 ovarian; -21.1% (active) in the assay on OVCAR-3 ovarian. The growth in the assay with HS 578T breast was 47.3%; with NCI/ADR-RES ovarian it was -24.2% (active); in the assay on T-47D breast, -60.1% (active); in the assay with BT-549 breast it was -91.2% (active); in the assay with MDA-MB-435 melanoma it was -34.2% (active); with SW-620 colon, -27.2% (active). Besides, the growth was -98.6% (active) in the assay on HCT-116 colon, -96.9% (active) in the assay on HCC-2998 colon and -80.2% (active) in the assay on KM12 colon.
As to `Fc1ccc(CNCCNc2ncnc3c2cnn3-c2ccccc2)cc1`, the growth with RPMI-8226 leukemia is 84.6%; with OVCAR-8 ovarian it was 88%; with OVCAR-5 ovarian, 98.6%; with OVCAR-4 ovarian, 97.4%; in the assay on SK-OV-3 ovarian it was 94.6%; with IGROV1 ovarian, 94.2%. For the same molecule, the growth is 109% in the assay on OVCAR-3 ovarian; 92.1% in the assay on HS 578T breast; 83.7% in the assay on T-47D breast; 102% with BT-549 breast; 95.4% with MDA-MB-435 melanoma; 103% in the assay on SW-620 colon. The growth in the assay on MCF7 breast was 96.5%; in the assay on HCT-116 colon, 99.9%; in the assay with KM12 colon, 107%.
Consider `CC1=NC2=CC=CC3=NC(C(Cl)(Cl)Cl)=NC(=N1)N23`, for which the growth with RPMI-8226 leukemia is 50.3%; with OVCAR-8 ovarian it was 84.9%; in the assay on OVCAR-5 ovarian, 112%; in the assay on OVCAR-4 ovarian, 73%; with SK-OV-3 ovarian, 87.3%; in the assay with OVCAR-3 ovarian it was 34.8%. Also, the growth in the assay on HS 578T breast is 62.6%; with NCI/ADR-RES ovarian, 81.6%; with T-47D breast it was 61.4%; in the assay with BT-549 breast, 45.9%; with MDA-MB-435 melanoma, 77.9%; with SW-620 colon, 78.4%. Moreover, the growth with MCF7 breast was 62.7%; in the assay with HCT-116 colon it was 68.3%; with HCC-2998 colon, 57.5%; with KM12 colon, 85.5%.
Take `CC(O)CN1CCCCC1` (stereo not given): the growth in the assay with RPMI-8226 leukemia is 113%; in the assay with OVCAR-8 ovarian, 105%; in the assay on OVCAR-5 ovarian, 110%; in the assay on OVCAR-4 ovarian, 109%; in the assay on SK-OV-3 ovarian, 107%; with IGROV1 ovarian, 106%. In addition, the growth with OVCAR-3 ovarian was 105%; with HS 578T breast, 113%; in the assay on NCI/ADR-RES ovarian it was 106%; with T-47D breast it was 137%; in the assay with BT-549 breast, 101%; in the assay on MDA-MB-435 melanoma, 105%. Also, the growth is 102% in the assay with SW-620 colon, 103% in the assay on MCF7 breast, 115% with HCC-2998 colon and 106% in the assay with KM12 colon.
As to `CCCCCCCCN(CCCCCCCC)CCCCCCNc1cc(OC)cc2cccnc12`, the growth with RPMI-8226 leukemia is 52.3%; in the assay with OVCAR-8 ovarian it was 73.3%; with OVCAR-5 ovarian it was 92.4%; with OVCAR-4 ovarian it was 82.7%; in the assay on SK-OV-3 ovarian, 102%; with IGROV1 ovarian, 78.7%. Besides, the growth is 111% in the assay with HS 578T breast; 80.2% in the assay with NCI/ADR-RES ovarian; 104% in the assay with T-47D breast; 79.7% with BT-549 breast; 95.2% in the assay on MDA-MB-435 melanoma; 10.8% in the assay with SW-620 colon. In addition, the growth with MCF7 breast is 61.7%; with HCT-116 colon, -30.1% (active); with HCC-2998 colon it was 93.4%; in the assay with KM12 colon, 58.9%.
In the case of `COc1cccc(-c2cc3c(O)cc(C#N)cc3[nH]2)c1`, the growth in the assay with RPMI-8226 leukemia is 36.1%; in the assay on OVCAR-8 ovarian it was 106%; in the assay with OVCAR-5 ovarian, 94.7%; in the assay on OVCAR-4 ovarian it was 83.7%; in the assay with SK-OV-3 ovarian, 108%; in the assay on IGROV1 ovarian it was 103%. Further, the growth was 114% in the assay on OVCAR-3 ovarian; 43.6% in the assay on HS 578T breast; 89.2% with NCI/ADR-RES ovarian; 101% in the assay on T-47D breast; 81.7% in the assay with BT-549 breast; 70.6% with MDA-MB-435 melanoma. Besides, the growth was 88% with SW-620 colon, 88.3% with MCF7 breast, 93.8% in the assay with HCC-2998 colon and 78.1% with KM12 colon.
As to `COc1cc(-c2nn(-c3cccc(NC(=O)c4cccc(C(F)(F)F)c4)c3)cc2-c2ccncc2)ccc1Cl`, the growth was -1.13% (active) with RPMI-8226 leukemia; 11.8% with OVCAR-8 ovarian; 49.3% in the assay on OVCAR-5 ovarian; 46.5% in the assay with OVCAR-4 ovarian; 7.18% (active) in the assay with SK-OV-3 ovarian; 34% in the assay on IGROV1 ovarian. In addition, the growth in the assay on OVCAR-3 ovarian was -25.6% (active); in the assay on HS 578T breast, -5.69% (active); with NCI/ADR-RES ovarian it was 2.75% (active); in the assay on T-47D breast, 29%; in the assay on BT-549 breast, 26%; in the assay with MDA-MB-435 melanoma, -39.6% (active). Besides, the growth with SW-620 colon was 36%; with MCF7 breast it was 3.58% (active); in the assay with HCT-116 colon it was 8.15% (active); in the assay with KM12 colon it was 13.4%.
`CCCCN(CCCC)c1ccc(C(=N)c2ccc(N(CCCC)CCCC)cc2)cc1`: the growth with RPMI-8226 leukemia is -74.3% (active); in the assay on OVCAR-8 ovarian, -82.1% (active); in the assay with OVCAR-5 ovarian it was -82.4% (active); in the assay with OVCAR-4 ovarian, -79.3% (active); in the assay on SK-OV-3 ovarian, -22.6% (active); in the assay on IGROV1 ovarian, -53.5% (active). In addition, the growth in the assay on OVCAR-3 ovarian is -99.2% (active); in the assay with HS 578T breast, -45% (active); in the assay on T-47D breast it was -31.3% (active); with BT-549 breast, -7.68% (active); in the assay with MDA-MB-435 melanoma, -72.4% (active); in the assay with SW-620 colon, -84% (active). Also, the growth was -85.5% (active) in the assay with MCF7 breast, -99.9% (active) in the assay with HCT-116 colon, -96.7% (active) in the assay on HCC-2998 colon and -95.1% (active) in the assay on KM12 colon.

The record behind these values is PubChem BioAssay (NCI).
